Inhibition data for 5 compounds are collected here from PubChem BioAssay.

Values without a mark were called inactive. No rule for the calls is given here.

The target in this test is Pantothenate synthetase (Mycobacterium tuberculosis (strain ATCC 25618 / H37Rv)) (UniProt P9WIL5). As to the kind of experiment: Recombinant Mtb pantothenate synthetase (PanC) inhibitors, coupled enzyme, confirmatory (AID 375).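 Also: 0% = full reaction with vehicle and 100% = no enzyme background.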 The note with it: coupled enzyme assay; at 10 µM, hits give high values.
Chain of Pantothenate synthetase (Mycobacterium tuberculosis (strain ATCC 25618 / H37Rv)) (P9WIL5 whole entry, looked up): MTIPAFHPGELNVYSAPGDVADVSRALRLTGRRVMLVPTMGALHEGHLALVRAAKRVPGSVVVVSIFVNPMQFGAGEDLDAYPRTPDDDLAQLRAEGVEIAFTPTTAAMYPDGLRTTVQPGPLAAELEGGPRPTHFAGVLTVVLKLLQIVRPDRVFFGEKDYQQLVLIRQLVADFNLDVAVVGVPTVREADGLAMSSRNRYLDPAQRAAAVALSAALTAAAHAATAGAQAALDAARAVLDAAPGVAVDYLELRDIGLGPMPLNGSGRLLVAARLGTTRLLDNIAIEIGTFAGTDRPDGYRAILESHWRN

Broadly, the inhibition is the share of the control response that was lost under treatment.

Regarding `Cc1nnc(NC(=O)CSc2nnc(-c3ccc(S(=O)(=O)N4CCCC4)cc3)n2C)s1`, the inhibition was 8%.

In the case of `COc1ccc(NC(=O)CCc2ccccc2)cc1NC(=O)c1ccco1`, the inhibition was 9%. To `Cc1c(/C(O)=C2/C(=O)C(=O)N(CCN3CCOCC3)C2c2cccnc2)cnn1-c1ccccc1` (stereo not given) belongs 1%; to `CCc1nc2sc3c(c2c(=O)o1)CCCC3`, 0%; to `CC1(C)OC(=O)N(c2cccnc2)C1(C)O` (stereo not given), 3%.
